Data as given in PubChem BioAssay.
Calls of active or inactive are those of the source.

Test: E. coli acrAB mutant growth effects, primary screen, E. coli filamentation inducers, strain DRC39, OD650, 48 h (AID 1179);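 further: screen aims at cell division blockers that make cells filament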
Conditions: E. coli DRC39 delta-acrAB growth, higher = more signal, called active from +8 up or from −8 down

| SMILES | z-score |
| --- | --- |
| NC(=O)[C@@H]1[C@H]2C(=O)O[C@H](c3ccccc3)[C@H](c3ccccc3)N2[C@H](c2ccc(O)cc2)[C@@]12C(=O)Nc1ccc(C#CC3=CCCCC3)cc12 | -0.705 (inactive) |
| COCCCNC(=O)[C@]1(Cc2ccccc2)N=C(c2ccc(OCCCO)cc2)O[C@@H]1c1ccccc1CN=[N+]=[N-] | 1.55 (inactive) |
| CC(C)(C)OC(=O)CC[C@]1(C(N)=O)N=C(c2ccc(OCCCO)cc2)O[C@H]1c1ccccc1 | -0.585 (inactive) |
| O=C1C2C=CC(C(O)C=Cc3ccc([N+](=O)[O-])cc3)N(Nc3ccccc3F)C2C(=O)N1c1ccccc1 (stereo not drawn) | -0.138 (inactive) |
| C=C(CCCC)/C(=C/C[C@@H](OC(C)=O)c1ccccc1OCCO)c1cc(C(=O)OC)ccc1OC | 1.04 (inactive) |
| O=C1C2C=CC(C(O)c3ccc(F)cc3)N(Nc3ccc([N+](=O)[O-])cc3)C2C(=O)N1c1ccccc1 (stereo not drawn) | -0.639 (inactive) |
| CC(=O)NCCCC[C@@H]1NC(=O)[C@H]2C[C@@H](C(=O)O)[C@@H](c3ccc(O)cc3)N2C1=O | -0.879 (inactive) |
| COc1ccc([Si](C)(C)[C@H]2[C@H](CCn3cc([C@H](O)c4ccccc4)nn3)O[C@@]3(C(=O)N(C)c4ccccc43)[C@@H]2C)cc1 | 0.416 (inactive) |

Test: RPMI8226 myeloma cell viability, profiling panel, resazurin fluorescence, basal, 24 h, PK04 Diversity Set (AID 1180);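 further: RPMI8826 multiple myeloma cell line at 5000 cells per well; test concentration not given here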
Conditions: higher = more signal

| SMILES | z-score |
| --- | --- |
| [N-]=[N+]=Nc1ccccc1[C@H]1OC(c2ccc(OCCCO)cc2)=N[C@@]1(Cc1ccccc1)C(=O)N1CCOCC1 | -4.56 |
| CN1C(=O)C2C=CC(C(O)c3ccccc3)N(N3CCCCC3)C2C1=O (stereo not drawn) | -1.56 |
| C=CCC(OC(C)=O)[C@@H]1[C@@H](N(Cc2ccc(-c3ccccc3)cc2)C(=O)Cc2ccc(F)cc2)c2cc(OCCCO)ccc2N1C(=O)c1ccc2ccccc2c1 (stereo partly drawn) | -0.112 |
| COc1cc(CO)cc(I)c1O[C@H]1C=C(C(=O)NCCO)C[C@@H](N(C(=O)c2cc3ccccc3oc2=O)C2CCCCCC2)[C@@H]1O | -0.335 |
| CCCNC(=O)[C@@]1(Sc2ccc(C)cc2)CC(=O)N(Cc2ccccc2C(F)(F)F)[C@@H]1c1ccc(CO)cc1I | -2.15 |
| NC(=O)[C@@H]1[C@H]2C(=O)O[C@H](c3ccccc3)[C@H](c3ccccc3)N2[C@H](c2ccc(OCCO)cc2)[C@@]12C(=O)Nc1ccc(C#CC3=CCCCC3)cc12 | -6.82 |
| COCCCNC(=O)[C@@]1(Cc2ccccc2)N=C(c2ccc(OCCCO)cc2)O[C@H]1c1ccccc1CN=[N+]=[N-] | -1.22 |
| Cc1ccc(C2C3C(=O)CC4C(=O)N(c5ccccc5)C(=O)C4C3CN2S(=O)(=O)c2ccc(C)cc2)cc1 (stereo not drawn) | -0.82 |
| O=C(NC1CC1)[C@@H]1c2ccccc2C(=O)N(Cc2cc(F)cc(C(F)(F)F)c2)[C@H]1c1ccc(CO)cc1 | -0.0559 |
| COc1cc2c(cc1O)C(c1cccs1)N(Cc1cccc(OC(F)(F)F)c1)CC2 (stereo not drawn) | -1.93 |
| CCOC(=O)C1=CC[C@@H](c2ccccc2)N(S(=O)(=O)c2ccc(C)cc2)[C@H]1c1ccc(CC)cc1 | -0.224 |
| CN1CCC(CCCO)=CC1c1cccs1 (stereo not drawn) | -0.707 |
| CCCCCN1CC=CC23O[C@@H]4C=CCOC(=O)[C@@H]4[C@H]2C(=O)N(C(C)CO)[C@@H]3C1=O (stereo partly drawn) | 0.003 |
| Cc1ccc(S[C@]2(C(=O)NCC(C)C)CC(=O)N(Cc3cc(C(F)(F)F)cc(C(F)(F)F)c3)[C@@H]2c2ccc(CO)cc2)cc1 | -0.321 |
| CC1CC/C=C\[C@H]2OC34C=CCN(Cn5nnc6ccccc65)C(=O)[C@H]3N(CCCCCO)C(=O)[C@@H]4C2C(=O)O1 (stereo partly drawn) | 0.796 |
| COc1ccc([Si](C)(C)[C@@H]2[C@@H](CCO)O[C@]3(C(=O)N(Cc4cccc(N5CCOC5=O)c4)c4ccccc43)[C@H]2C)cc1 | -2.78 |
| CCCCN1CC=CC23O[C@@H]4C=CCCOC(=O)C4[C@H]2C(=O)N(CCCCCO)[C@@H]3C1=O (stereo partly drawn) | 0.769 |
| COc1ccc(CCNC(=O)[C@@]2(C)c3ccccc3C(=O)N(c3ccc(C)cn3)[C@H]2c2ccc(CO)cc2)cc1 | 0.933 |

| SMILES | z-score |
| --- | --- |
| COC(=O)[C@@]1(Cc2ccc(OC)cc2)[C@H]2c3cc(C(=O)N4CCCC4)n(Cc4nc5ccccc5[nH]4)c3C[C@H]2CN1C(=O)c1ccccc1 | -1.2 |
| [N-]=[N+]=NCc1ccccc1[C@@H]1OC(c2ccc(OCCCO)cc2)=N[C@]1(CCS(=O)(=O)c1ccccc1)C(=O)N1CCOCC1 | 1.05 |
| CCOC(=O)C1=CC[C@H]2C(=O)N(c3ccccc3)C(=O)[C@@H]12 | -0.0357 |
| COC(=O)[C@@]1(Cc2ccc(F)cc2)[C@H]2c3cc(C(=O)N(C)C)n(Cc4ccc(C)o4)c3C[C@H]2CN1C(=O)c1ccccc1 | -0.0803 |
| OCCCC1=CC(C2CC2)N(Cc2cccc(OC(F)(F)F)c2)CC1 (stereo not drawn) | 0.365 |
| CCOc1cc(C(O)C2C=CC3C(=O)N(c4ccccc4)C(=O)C3N2Nc2ccc(C(C)C)cc2)ccc1O (stereo not drawn) | -1.3 |
| CO[C@H]1O[C@H](CO)[C@@H](OC(=O)Nc2ccccc2)[C@@H]2OC(=O)[C@@H](Cc3ccc4ccccc4c3)C/C=C/C[C@H](Cc3ccc4ccccc4c3)C(=O)O[C@@H]12 | -1.15 |
| CCOC(=O)C[C@H]1[C@H](OC(=O)c2ccc(C(=O)c3ccccc3)cc2)[C@@H](NC(=O)Cc2ccc(OC)cc2)c2cc(OCCCO)ccc2N1C(=O)c1ccc2ccccc2n1 | 0.273 |
| C=CC[C@]1(C(=O)N2CCOCC2)N=C(c2ccc(OCCCO)cc2)O[C@H]1c1ccccc1N=[N+]=[N-] | -0.266 |
| NC(=O)[C@@H]1[C@H]2C(=O)O[C@H](c3ccccc3)[C@H](c3ccccc3)N2[C@H](c2ccc(O)cc2)[C@@]12C(=O)Nc1ccc(C#CC3=CCCCC3)cc12 | -6.39 |
| COCCCNC(=O)[C@]1(Cc2ccccc2)N=C(c2ccc(OCCCO)cc2)O[C@@H]1c1ccccc1CN=[N+]=[N-] | -1.08 |
| CC(C)(C)OC(=O)CC[C@]1(C(N)=O)N=C(c2ccc(OCCCO)cc2)O[C@H]1c1ccccc1 | -0.676 |
| O=C1C2C=CC(C(O)C=Cc3ccc([N+](=O)[O-])cc3)N(Nc3ccccc3F)C2C(=O)N1c1ccccc1 (stereo not drawn) | -0.381 |
| C=C(CCCC)/C(=C/C[C@@H](OC(C)=O)c1ccccc1OCCO)c1cc(C(=O)OC)ccc1OC | 0.627 |
| O=C1C2C=CC(C(O)c3ccc(F)cc3)N(Nc3ccc([N+](=O)[O-])cc3)C2C(=O)N1c1ccccc1 (stereo not drawn) | -0.152 |
| CC(=O)NCCCC[C@@H]1NC(=O)[C@H]2C[C@@H](C(=O)O)[C@@H](c3ccc(O)cc3)N2C1=O | 0.002 |
| COc1ccc([Si](C)(C)[C@H]2[C@H](CCn3cc([C@H](O)c4ccccc4)nn3)O[C@@]3(C(=O)N(C)c4ccccc43)[C@@H]2C)cc1 | -0.568 |
